ERAP1 inh – ERAP1 (human) enzyme inhibition; 340,000 compounds, 0.15% hits; Q9NZ08; recombinant ERAP1, Leu-AMC fluorescence, 60 min; AID 652197; inhibition, % at 10.7 µM;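 active = mean replicate inhibition of at least 30%, or all replicates individually reaching that 30% level; inactive = mean below 30% and not every replicate reaching it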;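 also: 0% = neutral control wells and 100% = L-leucinethiol positive control wells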
DENV2 CPE – inhibitors of DENV2 cytopathic effect; CPE inhibition, % at 9.99 µM; 350,000 compounds, 1.7% hits; DENV2-infected cells, cytopathic effect rescue, plate reader; AID 651640; in the data active = CPE inhibition above about 20%, passing the limit was not always enough; tested in BHK-21 cells;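 also: 0% = median of neutral control wells and 100% = median of positive control wells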
AF4-AF9 inh – MLL-AF4/AF9 protein interaction inhibition. P42568. inhibition, % at 10 µM. AlphaScreen, biotin-AF4 peptide binding to FLAG-AF9. 350,000 compounds, 0.47% hits;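 active = every replicate reaching a set inhibition limit, whatever the replicate mean, cut at about 25% in these data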;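 also: 0% = plate neutral control median and 100% = total signal loss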
ERp5 block – inhibitors of human ERp5. Q15084. ERp5 insulin aggregation, absorbance 650 nm, 90 min. inhibition, % at 9.99 µM. 350,000 compounds, 0.05% hits. AID 651711;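 active = mean replicate inhibition above about 25%, with every replicate also reaching it, limit read from the data, passing the limit was not always enough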
PDI inh – inhibitors of human protein disulfide isomerase; P07237; inhibition, % at 10 µM; AID 588391; PDI insulin aggregation turbidity, A650, 90 min; 350,000 compounds, 0.052% hits;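 active = mean inhibition across replicates of 30% or more, whatever share of single replicates reach that level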
Target sequence (P07237 whole entry, looked up): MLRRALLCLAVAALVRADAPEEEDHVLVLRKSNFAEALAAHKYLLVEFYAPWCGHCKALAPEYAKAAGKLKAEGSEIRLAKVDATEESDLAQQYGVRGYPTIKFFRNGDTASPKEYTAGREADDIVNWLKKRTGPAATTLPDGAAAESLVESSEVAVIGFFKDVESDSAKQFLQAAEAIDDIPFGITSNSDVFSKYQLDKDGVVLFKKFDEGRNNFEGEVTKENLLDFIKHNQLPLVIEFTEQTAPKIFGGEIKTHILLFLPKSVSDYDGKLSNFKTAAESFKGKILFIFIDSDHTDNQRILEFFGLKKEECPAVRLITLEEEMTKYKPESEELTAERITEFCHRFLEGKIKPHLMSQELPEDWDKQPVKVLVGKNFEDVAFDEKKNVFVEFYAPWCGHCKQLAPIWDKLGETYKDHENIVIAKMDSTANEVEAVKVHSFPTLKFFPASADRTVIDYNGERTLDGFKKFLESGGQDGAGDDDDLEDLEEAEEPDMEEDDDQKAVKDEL
* marks the source's active call; other numbers are inactive results; ? = inconclusive; . = no result given; ! = not active in a repeat. In the library only some 1.8% were active in any assay of this set; here they are far more common.

SMILES | ERAP1 inh | DENV2 CPE | AF4-AF9 inh | ERp5 block | PDI inh
O=C(C[C@H]1CC[C@@H]2[C@H](COC[C@H](O)CN2Cc2cccc(C(F)(F)F)c2)O1)NCc1ccc(F)cc1 | -0.8 | -10.9 | -0.8 | 3.9 | .
Cc1nc2ccc(NC(=O)c3ccc(=O)[nH]c3)cc2s1 | 37.0* | -1.6 | 1.5 | -1.3 | -0.1
C[C@@H]1CN([C@@H](C)CO)S(=O)(=O)c2ccc(C#CCC3CCCC3)cc2O[C@H]1CN(C)C | 3.4 | 0.0 | 9.9 | 0.9 | .
O=C(Nc1ccc(Cl)cc1)N[C@@H]1CC[C@H](CCn2cc(-c3ccccc3F)nn2)O[C@@H]1CO | -1.4 | -1.5 | 0.0 | -0.8 | .
COc1ccc(S(=O)(=O)N(C)C[C@H]2OCc3cnnn3CCCC(=O)N([C@H](C)CO)C[C@@H]2C)cc1 | 10.5 | 6.3 | -1.8 | 1.4 | -9.4
CN(C)C(=O)c1ccc(-c2ccccc2[C@@H]2[C@@H](C#N)N(C(=O)C3CC3)[C@@H]2CO)cc1 | -5.7 | 39.9* | -14.2 | -4.3 | .
COc1ccc(NC(=O)Nc2ccc3c(c2)C(=O)N([C@@H](C)CO)C[C@H](C)[C@H](CN(C)Cc2ccc(C(=O)O)cc2)OCCCC[C@H](C)O3)cc1 | -19.7 | 80.1* | 3.7 | 4.8 | .
COC(=O)C[C@H]1CC[C@@H]2[C@H](COc3ccc(NS(=O)(=O)c4ccccc4F)cc3C(=O)N2C)O1 | . | -5.6 | . | . | .
C[C@H](NC(=O)C[C@H]1CC[C@H]2[C@@H](COC[C@H](O)CN2C(=O)Nc2ccccc2)O1)c1ccccc1 | 43.0* | -11.0 | -2.3 | -3.3 | .
C[C@@H]1CN([C@@H](C)CO)C(=O)c2cc(NC(=O)CCC(F)(F)F)ccc2O[C@H]1CN(C)CC1CC1 | -2.0 | -7.2 | -7.1 | -0.9 | .
O=C1CN(/N=C/c2ccc([N+](=O)[O-])o2)C(=O)N1 | 2.7 | -10.8 | 25.2* | 1.0 | 7.3
CCOc1ccc(/C=C2\SC(=O)N(CCNC(=O)CN3C(=O)NC4(CCCC4)C3=O)C2=O)cc1OC | -0.8 | 55.6* | 3.2 | -5.6 | -26.2
Cc1ccccc1CN1CCN(CC(=O)NC(C)c2ccccc2)CC1 (stereo unspecified) | -1.4 | 27.2* | 1.2 | 6.4 | 5.1
C[C@H]1CCCCO[C@@H](CN(C)Cc2ccc(C(F)(F)F)cc2)[C@@H](C)CN([C@@H](C)CO)C(=O)c2cc(NS(=O)(=O)c3ccc(F)cc3)ccc2O1 | 1.2 | -7.5 | 1.2 | -0.8 | .
CN(C)CCCN(C(=O)c1cccs1)c1nc(-c2ccccc2)cs1 | . | . | . | . | -2.2
N=C1/C(=C\c2ccc(-c3cccc(Cl)c3)o2)C(=O)N=C2SC=C(c3ccccc3)N12 | -1.5 | 67.0* | 3.3 | 0.1 | -3.9
O=C(C[C@@H]1CC[C@@H]2[C@H](COC[C@@H](O)CN2S(=O)(=O)c2cccc(Cl)c2)O1)N1CCCCC1 | -1.9 | -2.2 | 3.3 | 0.1 | .
COc1ccc(NC(=O)Nc2ccc3c(c2)C(=O)N([C@@H](C)CO)C[C@@H](C)[C@@H](CN(C)Cc2ccccc2)O3)cc1 | -0.8 | -1.7 | 6.3 | -2.2 | .
COc1ccc(-c2nc3ccc(Br)cn3c2Cc2cccc(F)c2)cc1OC | 1.2 | 8.8 | 3.3 | 1.2 | .
COc1ccc(-c2nc3c(C)cc(Br)cn3c2Cc2cccc(F)c2)cc1OC | -4.9 | 89.3* | 0.8 | -9.2 | .
N#CC(=C1C=C(Br)C(=NO)C=C1Cl)c1cccc2ccccc12 | -4.0 | 6.6 | 25.5* | 7.3 | -8.9
O=C(C[C@H]1CC[C@@H]2[C@H](COC[C@@H](O)CN2S(=O)(=O)c2cccc(Cl)c2)O1)Nc1ccccc1 | -0.1 | -3.8 | 1.2 | 6.4 | .
C(=C\c1ccc(C2[C@@H]3CN(Cc4cccnc4)C[C@H]2N3)cc1)/c1ccccc1 (stereo partly specified) | -0.7 | -2.4 | 32.7* | 8.0 | .
Cc1ccccc1S(=O)(=O)N[C@H]1CC[C@@H](CCn2cc(-c3ccccc3)nn2)O[C@H]1CO | 8.8 | 3.6 | -4.2 | 2.4 | .
NC(=O)C1CCN(c2nc(-c3ccccc3Br)cs2)CC1 | -0.9 | 80.4* | -4.2 | -2.5 | .
SMILES | ERAP1 inh | DENV2 CPE | AF4-AF9 inh | ERp5 block | PDI inh
C=C(C(=O)O)C(CCCCCC)C(=O)O (stereo unspecified) | 0.8 | 89.9* | -1.2 | 0.8 | .
COc1ccc2c3c([nH]c2c1)[C@H](CO)N(Cc1ccccc1)CC31CN(S(=O)(=O)c2ccc(C)cc2)C1 | -6.1 | 36.2* | 1.8 | 4.6 | .
Cc1ccnc(NC(c2ccccc2)c2ccc3cccnc3c2O)c1 (stereo unspecified) | 0.6 | -15.1 | 29.2* | 9.3 | 2.4
CCCNC(=O)C[C@@H]1C[C@@H]2c3cc(NS(C)(=O)=O)ccc3O[C@@H]2[C@H](CO)O1 | 1.9 | -1.0 | -1.8 | 32.3* | .
COc1ccc(C2c3ccc4ccccc4c3Oc3ncn(CCCN(C)C)c(=N)c32)cc1 (stereo unspecified) | -5.9 | 4.3 | 33.3* | 3.9 | 11.9
Cn1c(=O)c2nc(Cl)c(-c3ccccc3)nc2n(C)c1=O | 3.8 | 54.6* | -0.6 | 2.8 | 2.6
CCCNC(=O)C[C@H]1CC[C@H]2[C@@H](COC[C@H](O)CN2C(=O)c2cccnc2)O1 | -1.2 | -1.1 | -2.1 | 1.8 | .
COCC(=O)N1CC2(CN(Cc3ccc(OC)cc3)C2)c2c([nH]c3cc(OC)ccc23)[C@@H]1CO | -3.4 | -0.4 | -1.0 | -1.3 | .
Nc1cc2c(cc1Cl)-c1ccccc1C2 | -2.1 | 0.4 | 50.2* | -2.7 | -1.7
N#C[C@@H]1[C@H](c2ccccc2-c2ccccc2F)[C@H](CO)N1C(=O)C1CCOCC1 | 3.1 | -7.1 | 0.6 | 1.4 | .
CCC(=O)Nc1ccc2c(c1)OC[C@H](C)N(C(C)=O)C[C@H](C)[C@@H](OC)CN(C)C2=O | 1.1 | 0.6 | -0.7 | -1.6 | .
C[C@H](CO)N1C[C@H](C)[C@@H](CN(C)Cc2ccc(-c3ccccc3)cc2)Oc2ccc(N(C)C)cc2CC1=O | 0.9 | 18.5 | 58.8* | -1.3 | .
COc1ccc2c3c([nH]c2c1)[C@H](CO)N(C(=O)CN(C)C)CC31CCN(CC2CCOCC2)CC1 | 0.9 | -5.7 | 0.3 | 2.9 | .
C[C@@H]1CN([C@@H](C)CO)C(=O)Cc2cc(N(C)C)ccc2O[C@@H]1CN(C)Cc1ccccc1 | 1.2 | 4.4 | 8.4 | 2.7 | .
COc1ccc(C(=S)N2CCOCC2)cc1OC(=O)c1ccccc1 | -0.1 | 23.7* | 6.5 | -12.9 | 1.0
CN1C[C@@H]2[C@H](c3ccccc31)[C@H](CO)N2C(=O)c1ccccn1 | . | -5.3 | -1.4 | 5.2 | .
COc1ccccc1C1c2ccc3ccccc3c2Oc2ncn(CCN(C)C)c(=N)c21 (stereo unspecified) | -20.0 | -2.9 | 18.4 | 0.7 | -0.9
Cc1nnc(C)c2c(C)n(C(c3ccccc3)c3ccccc3)c(C)c12 | -2.7 | 7.9 | 30.2* | -0.2 | -3.9
O=C(C[C@@H]1C[C@H]2c3cc(NS(=O)(=O)c4ccc(F)cc4)ccc3O[C@H]2[C@@H](CO)O1)NCCc1ccccc1 | 3.1 | ? | 0.8 | -1.5 | .
O=C(C[C@H]1C[C@@H]2c3cc(NC(=O)NC4CCCC4)ccc3O[C@@H]2[C@@H](CO)O1)NCc1ccccc1 | -1.6 | 1.2 | -0.7 | 1.8 | .

Assay outcomes from PubChem.
